PubChem BioAssay AID686979 (National Center for Advancing Translational Sciences (NCATS), 2013)
Where “and” joins values, the source holds several entries; their conditions need not be identical. Equal values may be shown once. About 50,000 (12%) of roughly 420,000 compounds were called active. Roughly 26% stayed inconclusive and do not appear here. Only a selection was taken, and actives are over-represented in it overall. Unmarked numbers belong to inactive results. Calls follow the shape of the dose curve; as a rule, active = well fitted inhibition curve with a large enough effect; inconclusive = small, poorly fitted or top-dose-only effect; inactive = flat fitted curve, though single readings scatter.

Assay: qHTS for Inhibitors of human tyrosyl-DNA phosphodiesterase 1 (TDP1): qHTS in cells in presence of CPT; also: nearly all actives have a fitted effect of over 55% in size
Conditions: chicken DT40 Tdp1-/-;hTDP1 cells + 20 nM CPT, ATP luminescence, 48 h; series mostly up to 46.2 µM; activity change, negative = growth inhibition: at the top concentration
Method in brief: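 Cell growth measured by CellTiter-Glo luminescence after a minimum 48 h, 37 C compound exposure with 20 nM CPT in Tdp1-knockout DT40 cells stably expressing hTDP1, seeded 400/well; qHTS titration format.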
% is scaled to controls: 0 for no effect and ±100 for the full control effect; potency is read from the fitted curve at half-maximal effect.

| Compound | Potency | activity change, negative = growth inhibition |
| --- | --- | --- |
| O=C(N/N=C/c1c(O)n(Cc2ccccc2)c(=O)[nH]c1=O)c1ccccc1 | – | -19.8% |
| CN(C)c1cccc(C(=O)Nc2nc3ccc(S(=O)(=O)NC(C)(C)C)cc3s2)c1 | 10.3 µM (active) | – |
| c1csc(CN2CC3(CCNCC3)C2)n1 | – | -12.3% |
| CCN1C(=O)NC(=O)C2(CCCC2)C1=O | – | 4.76% |
| Cc1c(Oc2cc(NN3CCCCC3)c([N+](=O)[O-])cc2[N+](=O)[O-])cccc1[N+](=O)[O-] | – | -26.6% |
| C=CCN1C(=O)C2(C(C(=O)OCC)=C(N)Oc3c2c(=O)oc2ccccc32)c2ccccc21 (stereo not drawn) | – | -19.5% |
| CCCCCn1c(=O)c(C(=O)NCc2ccccc2)c(O)c2ccccc21 | 4.61 µM (active) | – |
| CCCCC(=O)N/N=C/c1c(O)n(-c2ccccc2)c(=O)[nH]c1=O | – | 15.6% |
| COC(=O)N(c1ccc(OC)cc1)P1(=S)OCCC(C)O1 (stereo not drawn) | 14.6 µM (active) | – |
| CCC(=O)CC(c1ccc([N+](=O)[O-])cc1)c1c(O)c2ccccc2oc1=O (stereo not drawn) | – | -9.51% |
| COc1ccc(-c2cc(NC=O)c3ncc(-c4cc(OC)c(OC)c(OC)c4)n3c2)c(OC)c1 | 0.58 µM (active) | – |
| O=C(COc1ccccc1Cl)Nc1ccc2nc(SCC(=O)N3CCCC3)sc2c1 | 20.6 µM (active) | – |
| CC1CCCN1CCC(C(N)=O)(c1ccccc1)c1ccccc1 (stereo not drawn) | – | -7.87% |
| CC1C2Cn3c(nc4ccccc43)C1N(C)O2 (stereo not drawn) | – | -1.39% |
| COc1ccc(CCn2c(O)c(C=NC3CC3)c(=O)[nH]c2=O)cc1OC | – | -22.4% |
| CN(C(=O)CSc1nc2ccc(NC(=O)COc3ccccc3)cc2s1)c1ccccc1 | 25.9 µM (active) | – |
| CC1CNCCN1c1ccc(Cl)cc1 (stereo not drawn) | – | -17.2% |
| ClCCN(CCCl)c1ccc(C=Nc2ccc(/C=C/c3ccnc4ccccc34)cc2)cc1 | 10 µM (active) | – |
| CCOP(=O)(OCC)C(NC(=O)c1ccc(OC)cc1)C(Cl)(Cl)Cl (stereo not drawn) | – | -22.4% |
| O=C1C2CCN(CC2)C1(CO)CO | 2.66 µM (active) | – |
| Nc1ccc(C(=O)N/N=C2/CN3CCC2CC3)cc1 | – | 1.97% |
| Cc1cccc(-n2c(C)nc3cc(C(=O)N4CCC5(CC4)OCCO5)ccc32)c1 | 20.6 µM (active) | – |
| O=C1NC(=O)C(Cc2ccccc2)C(=O)N1 | – | -5.53% |
| CCOC(=O)C1(c2ccccc2)CCN(CC(O)c2ccc(NC(C)=O)cc2)CC1 (stereo not drawn) | – | 11.8% |

| Compound | Potency | activity change, negative = growth inhibition |
| --- | --- | --- |
| N=c1ccccn1Cc1ccccc1 | – | 8.77% |
| CCCC[N+]1(C)C2CC(OC(=O)C(CO)c3ccccc3)CC1C1OC12 (stereo not drawn) | – | 12.1% |
| c1ccc(CCCCN2CCC(c3ccccc3)CC2)cc1 | 16.8 µM (active) and 23.1 µM (active) | – |
| CC(C)=C[C@@H]1[C@@H](C(=O)OCc2coc(Cc3ccccc3)c2)C1(C)C | – | 0.519% |
| O=c1c2ccccc2nc(/C=C/c2ccco2)n1-c1ccccc1O | 14.6 µM (active) | – |
| CC(C(=O)Nc1ccc(Cl)cc1Cl)N1CC=C(c2ccccc2)CC1 (stereo not drawn) | – | -6.73% |
| COc1ccc(-c2nn(CCC#N)cc2C(=O)Nc2ccc(C(C)=O)cc2)cc1 | – | -15.6% |
| CCOC(=O)CNC(=O)N1Cc2cc(N3CCCCC3)ccc2-n2nncc2C1 | – | -4.45% |
| O=c1c2ccccc2[nH]c(=S)n1-c1cccc(Cl)c1 | – | 0.546% |
| Cc1c(C(=O)O)cccc1-n1c(C)cc(/C=C2\C(=O)NC(=O)N(c3ccc4c(c3)OCO4)C2=O)c1C | – | 22.5% |
| Cn1cc(C(=O)OCC(=O)N2CCCC2)c2ccccc21 | – | 1.39% |
| COc1ccccc1N=Nc1c(O)[nH]c(=S)[nH]c1=O | – | -16.3% |
| CCC/C(=N\O)c1c[nH]c2ccccc12 | – | -27.1% |
| CCN(CC)C(=O)c1ccc(NC(=O)c2cc(-n3cnnc3)ccc2Cl)cc1 | – | -5.77% |
| CN1[C@@H]2CC[C@H]1CC(OC(=O)c1cc(Cl)cc(Cl)c1)C2 (stereo partly drawn) | 18.8 µM (active) | – |
| CN(C)C(=O)NC(O)C(Cl)(Cl)Cl (stereo not drawn) | – | -0.512% |
| O=C(Nc1cccc2ccccc12)N1CCC2(CC1)OCCO2 | – | 1.32% |
| O=C1NC(=O)N(Cc2ccco2)C(=O)/C1=C\c1ccc(-c2ccc(F)cc2)o1 | 20.6 µM (active) | – |
| O=C1NC(=O)C(C/C=C/c2ccccc2)C(=O)N1 | – | -18.8% |
| CCOC(=O)C1CN(C)CCC1=O (stereo not drawn) | – | -17.2% |
| C=CCSSCC=C | – | -2.1% |
| CCCCC/C=C\C/C=C\C/C=C\C/C=C\CCCCCC(=O)NCCO | – | -4.85% [at 4.12 µM] |
| Cc1cccc(NC(=O)OC2CN3CCC2CC3)c1 (stereo not drawn) | – | 8.88% |
| Cn1c(O)c(C=Nc2ccc3c(c2)CCC3)c(=O)n(C)c1=O | – | -10.6% |
